In publication PMC4336329 (PLoS ONE, 2015):
About 14,000 (4.5%) of roughly 310,000 compounds showed an effect of 50% or more. The effect is printed as a negative number. What follows is part of a selection rich in strong results, with near analogues and random picks from the rest.

These compounds were tested against human ether-à-go-go-related gene (hERG) potassium channel (human, UniProt Q12809) (assay: primary screen, population patch clamp on CHO cells stably expressing hERG; higher = less effect of the substance).
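Also: peak tail current of the secondary pulse compared with the same well before compound.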

Sequence of human ether-à-go-go-related gene (hERG) potassium channel (Q12809 whole entry, looked up): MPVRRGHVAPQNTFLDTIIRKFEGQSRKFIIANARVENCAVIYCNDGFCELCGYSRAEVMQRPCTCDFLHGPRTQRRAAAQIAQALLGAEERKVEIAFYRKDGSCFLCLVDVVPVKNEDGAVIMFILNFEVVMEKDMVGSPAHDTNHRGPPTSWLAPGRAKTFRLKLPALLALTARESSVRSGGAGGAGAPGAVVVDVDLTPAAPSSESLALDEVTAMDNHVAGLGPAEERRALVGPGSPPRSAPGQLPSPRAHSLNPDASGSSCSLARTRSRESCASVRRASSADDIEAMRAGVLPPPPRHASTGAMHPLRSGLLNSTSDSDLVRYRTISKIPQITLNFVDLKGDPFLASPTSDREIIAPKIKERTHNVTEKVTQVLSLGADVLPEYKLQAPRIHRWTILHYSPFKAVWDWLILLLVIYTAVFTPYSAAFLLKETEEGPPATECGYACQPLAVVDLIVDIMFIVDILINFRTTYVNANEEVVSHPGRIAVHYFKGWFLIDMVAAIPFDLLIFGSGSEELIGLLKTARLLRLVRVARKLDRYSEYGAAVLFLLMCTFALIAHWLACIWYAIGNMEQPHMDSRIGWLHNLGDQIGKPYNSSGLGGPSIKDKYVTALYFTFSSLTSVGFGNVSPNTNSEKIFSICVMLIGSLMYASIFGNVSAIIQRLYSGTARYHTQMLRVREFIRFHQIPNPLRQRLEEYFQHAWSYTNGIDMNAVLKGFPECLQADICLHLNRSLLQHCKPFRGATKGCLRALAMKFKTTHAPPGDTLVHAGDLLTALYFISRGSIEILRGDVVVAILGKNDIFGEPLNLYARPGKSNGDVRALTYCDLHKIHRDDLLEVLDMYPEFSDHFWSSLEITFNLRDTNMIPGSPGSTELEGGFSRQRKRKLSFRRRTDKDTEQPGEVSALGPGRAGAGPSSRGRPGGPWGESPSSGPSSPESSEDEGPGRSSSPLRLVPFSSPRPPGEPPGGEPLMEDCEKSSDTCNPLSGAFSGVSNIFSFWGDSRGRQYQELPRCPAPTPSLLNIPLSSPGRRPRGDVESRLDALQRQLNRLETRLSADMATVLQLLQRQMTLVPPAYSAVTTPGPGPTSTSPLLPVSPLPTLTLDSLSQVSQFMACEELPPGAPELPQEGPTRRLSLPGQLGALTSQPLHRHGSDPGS

Row | SMILES | hERG current change (%, negative = inhibition) at 10uM [%]
1 | Cc1ccccc1OCc1nnc(SCC(=O)O)n1-c1ccccc1 | 14.4
2 | Cc1cc(=O)oc2cc(OC(C)C(=O)NCc3ccccn3)ccc12 (centres unmarked) | 9.03
3 | Cc1ccc(/C=C/C(=O)OCC(=O)NCc2ccc(Cl)cc2)o1 | -13.9
4 | C=CCn1c(O)c(C(C)=NCc2cc(OC)cc(OC)c2)c(=O)[nH]c1=O | -37
5 | Cl.O=C(CN1CCCCC1)c1ccc2c(c1)OCO2 | -4.7
6 | COc1ccc(C(=O)Nc2cc(C)on2)cc1OC | 10
7 | Cc1cc2c(ncn2C)c(NS(=O)(=O)c2ccc(Cl)cc2)c1C | -1.18
8 | Cn1c2ccccc2c2ncn(Cc3ccc(F)cc3)c(=O)c21 | 8
9 | Cc1cccc(-c2onc3ccc(C4(C)OCCO4)cc23)c1 | -1.6
10 | CCc1noc(C)c1C(=O)N1CCN(S(=O)(=O)c2cc(C)ccc2C)CC1 | -1.66
11 | COc1ccc(C2CC(c3ccc(Cl)cc3Cl)Nc3nc(N)nn32)cc1OC (centres unmarked) | -18.7
12 | Cn1c(-[n+]2c(-c3ccccc3)cc(-c3ccccc3)cc2-c2ccccc2)nc2cc([N+](=O)[O-])ccc21.[I-] | -12.2
13 | COc1ccc(C2C(CN3CCOCC3)C(=O)N2c2ccccc2)cc1 (centres unmarked) | 9.52
14 | Cc1ccc(CSCC(=O)N(C)CC(=O)Nc2ccc(C)cc2)cc1 | -2.48
15 | Cc1cc(=O)n2c3ccccc3n(CC(O)CN3CCCCC3)c2c1C#N (centres unmarked) | -53.2
16 | Brc1ccc(C2=Nn3cnnc3SC2)cc1 | 13.6
17 | CC(=O)c1ccc2c(c1)OCO2 | 16.1
18 | COc1ccc(CCC(=O)Nc2ccc(N3CCOCC3)cc2)cc1 | -12.9
19 | CCOP(=O)(OCC)C(NC(=O)c1ccc(OC)c(OC)c1)c1ccccc1 (centres unmarked) | 9.71
20 | O=C(CSc1nc(=O)n(CCCN2CCOCC2)c2c1CCCC2)Nc1cccc(F)c1 | -56.2
21 | CCn1c(SCc2ccc(F)cc2)nnc1C1CCN(S(=O)(=O)c2ccc(OC)cc2)CC1 | -64.3
22 | CC1CCCN(C(=O)C(=O)Nc2ccc3nc4n(c(=O)c3c2)CCCCC4)C1 (centres unmarked) | -17.8
23 | CC(=O)Nc1ccc(OS(=O)(=O)c2cc(Cl)ccc2C)cc1 | -6.02
24 | CC(=O)Nc1nnc(COc2ccc(Cl)cc2)s1 | 30.7

Row | SMILES | hERG current change (%, negative = inhibition) at 10uM [%]
25 | CC(NC(=O)c1cc2ccccc2o1)c1cccs1 (centres unmarked) | -15.6
26 | O=C(N/C(=C/c1ccc(F)cc1)C(=O)N1CCCCC1)c1ccco1 | -18.7
27 | CN1C(=O)c2ccc(NC(=O)CCS(=O)(=O)c3ccccc3)cc2C1=O | -3.01
28 | CC(=O)N1CCc2cc(Br)cc(S(=O)(=O)NCCCN(C)Cc3ccccc3)c21 | -38.3
29 | Cc1nc([N+](=O)[O-])cn1Cc1cccc2ccccc12 | 10.2
30 | O=C(N1CCN(c2ccc(F)cc2)CC1)C12CC3CC(CC(C3)C1)C2 | 5.05
31 | COc1ccc(CC(=O)N/N=C/c2cccn2-c2ccc([N+](=O)[O-])cc2)cc1OC | -37.9
32 | Cl.OC(c1ccccc1)(c1ccccc1)C1CN2CCC1CC2 (centres unmarked) | -45.2
33 | COC(=O)c1ccccc1NC(=S)NC(=O)c1ccc2c(c1)OCO2 | 32.6
34 | Cc1nc(N)c(C#N)c(-c2ccccc2)c1C | -10.4
35 | CCOC(=O)C1C(=O)C=C(c2ccc(C)cc2)CC1c1ccco1 (centres unmarked) | 5.34
36 | COc1ccc2[nH]c(C)c(CCNCc3cccnc3)c2c1.O=C(O)C(=O)O | -3.77
37 | COc1ccc(C(=O)N2CCC(C(=O)c3ccc(F)cc3)CC2)cc1 | -70.2
38 | CC(C)(C)NCc1cc(Cl)ccc1OCc1cccs1.Cl | -32.5
39 | S=C(Nc1ccccc1)NC1CCN(Cc2ccccc2)CC1 | -39.6
40 | COc1ccc(OC)c(NC(=S)NCCC(c2ccccc2)c2ccccc2)c1 | 1.73
41 | O=C(CN1c2ccccc2S(=O)(=O)c2ccccc21)NCc1ccccc1 | 9.11
42 | CC(C)Oc1ccc(C(=O)Nc2c3c(nn2-c2ccccc2)CS(=O)(=O)C3)cc1 | -65.9
43 | COc1cc(/C=C2/SC(=O)NC2=O)ccc1OC(=O)c1ccco1 | -0.00422
44 | N/C(=N\OC(=O)/C=C/c1ccccc1)c1cccnc1 | -5.4
45 | Cc1ccc(C(=O)Nc2cccc(C(F)(F)F)c2)cc1Nc1ccccn1 | -67.4
46 | CC(C)Cn1c(SCC(=O)N2CC(=O)Nc3ccccc32)nc2ccccc21 | 4.27
47 | CC1=C2[C@@H]3OC(=O)[C@H](C)C3CC[C@@]2(C)C=CC1=O (some centres unmarked) | 27.7
48 | Cc1ccc(C)c(N2CC(O)(c3cccs3)[N+]3=C2CCCC3)c1.[Br-] (centres unmarked) | -23

Row | SMILES | hERG current change (%, negative = inhibition) at 10uM [%]
49 | COc1ccc(C(=O)NCC(=O)OCC(=O)c2ccc3c(c2)NC(=O)CO3)cc1OC | -22
50 | COc1ccc(/C=N/Nc2nnc(Cc3ccccc3)c(=O)[nH]2)cc1 | -15.1
51 | COc1cc(OC)cc(C(=O)NCCCCNC(=O)c2cc(OC)cc(OC)c2)c1 | 4.94
52 | CC1(C)CC2CC(C)(CN2S(=O)(=O)c2cccc(C(=O)OCC(=O)NC(N)=O)c2)C1 (centres unmarked) | -57.1
53 | O=C(CCN1C(=O)c2ccccc2C1=O)NCc1ccccc1 | 10.2
54 | Cc1cccc(NC(=O)C2CCCN2/C=C/C(=O)C(F)(F)F)c1C (centres unmarked) | 4.61
55 | Cc1ccc(C2CC(c3ccc(NS(C)(=O)=O)cc3)=NN2C(=O)c2ccco2)cc1 (centres unmarked) | -78.5
56 | C=CCC1C=CCC(CC=C)N1C(=O)c1ccccc1[N+](=O)[O-] (centres unmarked) | -3.17
57 | COc1ccc(C2C(C(=O)c3ccc(C)o3)=C(O)C(=O)N2Cc2ccco2)cc1OC (centres unmarked) | 21
58 | CCCCN(CC(O)COc1cccc(C)c1)CC(O)COc1cccc(C)c1 (centres unmarked) | -81.7
59 | C=CCn1c(SCc2ccc(C(=O)OC)cc2)nnc1-c1sc(N)nc1C | -8.5
60 | C/C(=N\NC(=O)C(O)c1ccccc1)c1ccc(Br)s1 (centres unmarked) | 1.82
61 | CCOC(=O)C1(CCCc2ccccc2)CCN(C(=O)C2CCCO2)CC1 (centres unmarked) | -25.7
62 | O=C(N/N=C/c1ccc(OC(=O)c2cccc(F)c2)cc1)c1cccnc1 | -69.6
63 | CN(CC(=O)NCC1CCCCC1)CC(=O)Nc1ccccc1Br | -21.2
64 | CN1C(=O)C(=Cc2ccc(N3CCCCCC3)o2)C(=O)N(C)C1=S | 6.46
65 | COc1cccc(/C=N/NC(=O)c2cc(-c3cccn3C)n[nH]2)c1 | -61.1
66 | c1ccc2c(-c3nnc(SCc4cn5ccccc5n4)o3)c[nH]c2c1 | -4.5
67 | CCCC(c1nnnn1Cc1ccco1)N1CCN(C(=O)c2ccco2)CC1.Cl (centres unmarked) | -11.8
68 | COc1ccc(CCNC2CCCCCC2)cc1 | -4.62
69 | Cc1cc(C)c(S(=O)(=O)c2c(C)cccc2C)c(OCC(C)C)n1 | 2.76
70 | COc1ccc(C2=NN(CCC(=O)NCc3ccc4c(c3)OCO4)C(=O)CC2)cc1 | -18.8
71 | COc1c(C)cc(C(=O)C2CCCN(S(=O)(=O)c3c(C)noc3C)C2)cc1C (centres unmarked) | -2.78
72 | COc1cc(C2c3c(-c4ccccc4)n[nH]c3C(=O)N2c2ccc(C(=O)O)cc2)ccc1O (centres unmarked) | 8.38

Row | SMILES | hERG current change (%, negative = inhibition) at 10uM [%]
73 | CCOc1ccccc1CN1CCCC(C(=O)c2ccc(OC)c(OC)c2)C1 (centres unmarked) | -74.2
74 | O=C(Nc1c(C(=O)N2CCOCC2)oc2ccccc12)c1cccc([N+](=O)[O-])c1 | -20.2
75 | CN(C)c1cc(-c2ccc(C#N)cc2)oc(=O)c1Cl | -50.1
76 | C=C1C[C@@]23CCC4[C@@](C)(CCC[C@@]4(C)C(=O)OC)C2CC[C@]1(OC(C)=O)C3 (some centres unmarked) | 10.8
77 | CC(C)N1CCN(Cc2ccc(Oc3ncccn3)cc2)CC1CCO (centres unmarked) | 10.9
78 | Cc1cc(N2CCOCC2)nc2ccc(NC(=O)CCC(=O)N3CCN(c4ccc(F)cc4)CC3)cc12 | 21
79 | CC1(C)CC(=O)C(C=NC2CCCCC2)=C(O)C1 | -10.2
80 | CN1CCN(CCCNC(=O)c2nnc(Cc3c(F)cccc3Cl)o2)CC1 | -3.44
81 | Cc1ccc(Cn2cc(S(=O)(=O)c3ccc(C(C)C)cc3)c(=O)c3cc4c(cc32)OCO4)cc1 | -8.58
82 | CCN(c1ccccc1)S(=O)(=O)c1ccc(Cl)c(NC(=O)COC(=O)c2ccc[nH]c2=O)c1 | 3.13
83 | Cc1cc(C)n2nc(SCc3nnc(SCc4ccccc4C)s3)nc2n1 | -64.9
84 | c1ccc(-c2nc(NCCCN3CCOCC3)c3ccccc3n2)cc1 | -34.6
85 | COc1ccc(S(=O)(=O)N(CC(=O)NCc2cccnc2)c2ccc(F)cc2)cc1OC | 4.62
86 | O=C(O)/C=C\C(=O)O.OCCN1CCN(CC/C=C2/c3ccccc3CSc3ccccc32)CC1 | -12.2
87 | COc1ccc(S(=O)(=O)N2CCN(C(=S)Nc3ccc(S(N)(=O)=O)cc3)CC2)cc1 | 15.7
88 | COCCCNCCCCOc1ccc(Br)cc1Cl.O=C(O)C(=O)O | -67.1
89 | Cl.OC(COCc1ccc(Cl)cc1)CN1CCc2ccccc2C1 (centres unmarked) | -70.4
90 | CN1CCN(CC(=O)Nc2ccc([N+](=O)[O-])cc2C(=O)c2ccccc2)CC1 | -84.6
91 | O=S(=O)(c1cccc(-c2nnc(SCc3ccc(Cl)cc3)o2)c1)N1CCCCC1 | 10.7
92 | CC1CCC2C(=O)N(c3ccccc3OC(=O)c3ccccc3F)C(=O)C2C1 (centres unmarked) | -10.3
93 | O=C(CN1CCCCC1)N/N=C/c1ccc(Cl)cc1Cl | -39.1
94 | CCN(CC)C(=O)CSc1ccccc1N | 13
95 | CCCc1cnc(N2CCN(C(=O)c3ccc(F)cc3)CC2)nc1 | -43.1
